Assay [1] concerns the target Nuclear receptor coactivator 3 (Homo sapiens) (UniProt Q9Y6Q9). Briefly: NCOA3 GAL4-fusion reporter inhibition – cell-based, luminescence, quadruplicate, confirmation (AID 588792;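 active = mean inhibition over 43.08%, the solvent-only control mean plus 3 SD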;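 also: 0% = DMSO treated cells and 100% = gossypol at 36 µM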). The conditions noted are these: HEK293 GAL4-SRC3 luciferase reporter, at 3.6 µM, active compounds read high.
For assay [2], the system named is transactivating tegument protein VP16 (Human herpesvirus 1), Gal4-VP16 luciferase reporter. In words: repression of VP16-driven luciferase reporter – cell-based, luminescence, high throughput, counter-screen for SRC3 inhibitor project (AID 588794; in the data active = inhibition above about 30%). Conditions: mammalian cells, at 3.6 µM, active compounds read high. For orientation: In a reporter assay the amount or activity of a reporter protein is the signal.

The target in assay [3] is Nuclear receptor coactivator 1 (Homo sapiens) (UniProt Q15788). In words: NCOA1 GAL4-fusion reporter inhibition – cell-based, luminescence, quadruplicate, confirmation (AID 588820).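 Also: 0% = DMSO wells and 100% = gossypol 36 µM treated wells.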 Conditions: HEK293 GAL4-SRC1 luciferase reporter, at 3.6 µM, active compounds read high.
Assay [4] in a line: repression of VP16-driven luciferase reporter – cell-based, luminescence, high throughput, counter-screen for SRC1 inhibitor project (AID 588824; in the data active = inhibition above about 25%). Conditions: cell-based VP16 transactivation luciferase luminescence; at 3.6 µM; active compounds read high.

Unmarked numbers belong to inactive results. Calls of active or inactive are those of the source.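 The calls were made as follows, unless noted: active = mean inhibition above 46.68%, the untreated control wells mean plus 3 SD; inactive = the rest.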

Chain of Nuclear receptor coactivator 1 (Homo sapiens) (Q15788 whole entry, looked up, the tested form may be a part): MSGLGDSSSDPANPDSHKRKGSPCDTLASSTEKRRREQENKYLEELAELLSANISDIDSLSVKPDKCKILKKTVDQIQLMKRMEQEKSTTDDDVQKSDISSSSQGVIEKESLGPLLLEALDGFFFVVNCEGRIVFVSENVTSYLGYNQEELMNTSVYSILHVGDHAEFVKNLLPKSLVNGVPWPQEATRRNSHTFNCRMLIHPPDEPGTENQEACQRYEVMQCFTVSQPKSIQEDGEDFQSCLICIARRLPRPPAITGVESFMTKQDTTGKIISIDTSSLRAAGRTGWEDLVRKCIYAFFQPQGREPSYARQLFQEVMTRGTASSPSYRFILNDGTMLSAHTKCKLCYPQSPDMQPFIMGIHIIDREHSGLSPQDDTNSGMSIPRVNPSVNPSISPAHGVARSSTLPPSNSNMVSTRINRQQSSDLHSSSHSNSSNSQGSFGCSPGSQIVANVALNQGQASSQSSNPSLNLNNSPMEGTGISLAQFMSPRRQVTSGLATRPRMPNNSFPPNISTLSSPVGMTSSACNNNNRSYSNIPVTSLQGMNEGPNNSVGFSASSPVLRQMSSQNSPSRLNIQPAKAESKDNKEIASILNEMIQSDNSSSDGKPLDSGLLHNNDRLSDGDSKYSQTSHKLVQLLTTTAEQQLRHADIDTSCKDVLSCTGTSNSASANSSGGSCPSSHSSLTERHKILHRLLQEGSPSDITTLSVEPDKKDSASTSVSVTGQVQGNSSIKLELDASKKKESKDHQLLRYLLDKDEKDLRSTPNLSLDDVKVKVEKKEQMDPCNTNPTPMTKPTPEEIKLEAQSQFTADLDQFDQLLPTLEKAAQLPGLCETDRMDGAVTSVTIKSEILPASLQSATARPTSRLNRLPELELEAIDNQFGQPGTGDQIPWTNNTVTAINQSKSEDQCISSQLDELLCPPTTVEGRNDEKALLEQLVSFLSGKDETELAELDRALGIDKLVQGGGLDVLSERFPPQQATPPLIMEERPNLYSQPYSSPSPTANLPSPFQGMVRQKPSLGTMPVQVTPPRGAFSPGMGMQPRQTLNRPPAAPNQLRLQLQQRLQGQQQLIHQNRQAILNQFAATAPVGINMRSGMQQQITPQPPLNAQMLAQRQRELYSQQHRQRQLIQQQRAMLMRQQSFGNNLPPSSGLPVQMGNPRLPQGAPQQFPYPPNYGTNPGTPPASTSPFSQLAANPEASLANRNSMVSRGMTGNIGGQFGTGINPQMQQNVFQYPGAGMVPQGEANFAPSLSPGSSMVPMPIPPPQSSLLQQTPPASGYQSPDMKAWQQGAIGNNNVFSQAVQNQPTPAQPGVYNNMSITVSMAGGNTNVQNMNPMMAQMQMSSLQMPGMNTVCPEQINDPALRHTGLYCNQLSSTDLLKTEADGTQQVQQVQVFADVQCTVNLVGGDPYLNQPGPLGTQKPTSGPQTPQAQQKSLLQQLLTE
Chain of Nuclear receptor coactivator 3 (Homo sapiens) (Q9Y6Q9 whole entry, looked up, the tested form may be a part): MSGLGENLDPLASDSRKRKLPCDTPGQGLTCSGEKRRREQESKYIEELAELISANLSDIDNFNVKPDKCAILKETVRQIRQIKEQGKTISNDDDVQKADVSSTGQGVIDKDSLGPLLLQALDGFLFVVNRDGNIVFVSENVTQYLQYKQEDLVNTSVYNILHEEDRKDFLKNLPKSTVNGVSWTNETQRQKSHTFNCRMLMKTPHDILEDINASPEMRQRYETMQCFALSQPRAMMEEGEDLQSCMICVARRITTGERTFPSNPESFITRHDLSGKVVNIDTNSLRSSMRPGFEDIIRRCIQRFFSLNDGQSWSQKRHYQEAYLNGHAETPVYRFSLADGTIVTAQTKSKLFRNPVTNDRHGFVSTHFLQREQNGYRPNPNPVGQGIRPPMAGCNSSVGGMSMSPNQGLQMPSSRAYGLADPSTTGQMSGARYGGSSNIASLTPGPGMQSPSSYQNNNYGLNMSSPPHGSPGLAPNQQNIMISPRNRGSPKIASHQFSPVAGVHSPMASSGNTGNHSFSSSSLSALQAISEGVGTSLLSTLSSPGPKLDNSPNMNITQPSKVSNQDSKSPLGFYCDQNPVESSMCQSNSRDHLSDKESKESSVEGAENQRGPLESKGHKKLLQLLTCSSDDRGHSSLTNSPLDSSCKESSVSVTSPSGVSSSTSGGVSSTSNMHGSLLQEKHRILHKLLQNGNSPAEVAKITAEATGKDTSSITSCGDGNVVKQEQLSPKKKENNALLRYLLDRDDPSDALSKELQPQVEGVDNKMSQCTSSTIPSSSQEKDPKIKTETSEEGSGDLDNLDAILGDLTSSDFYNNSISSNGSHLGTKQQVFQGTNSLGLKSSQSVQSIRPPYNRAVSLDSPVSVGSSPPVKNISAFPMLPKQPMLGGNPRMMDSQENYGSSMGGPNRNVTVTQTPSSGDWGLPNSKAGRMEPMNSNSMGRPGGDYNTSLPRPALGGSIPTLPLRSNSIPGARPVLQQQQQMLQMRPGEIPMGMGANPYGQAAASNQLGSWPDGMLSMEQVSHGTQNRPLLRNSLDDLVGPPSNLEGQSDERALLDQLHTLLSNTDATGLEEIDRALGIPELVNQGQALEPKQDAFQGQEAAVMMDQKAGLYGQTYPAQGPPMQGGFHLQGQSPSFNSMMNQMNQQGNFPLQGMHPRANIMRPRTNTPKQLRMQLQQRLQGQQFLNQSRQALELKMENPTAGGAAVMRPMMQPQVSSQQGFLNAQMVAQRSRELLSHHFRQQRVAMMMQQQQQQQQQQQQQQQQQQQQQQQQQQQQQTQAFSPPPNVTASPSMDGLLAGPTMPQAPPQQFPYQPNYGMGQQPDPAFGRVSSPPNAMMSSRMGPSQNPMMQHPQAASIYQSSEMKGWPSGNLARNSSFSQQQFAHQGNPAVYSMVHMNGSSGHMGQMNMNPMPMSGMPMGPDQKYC

Regarding `CC(=O)NC(c1cc(Cl)c2cccnc2c1O)C(C)C` (stereo unspecified), the inhibition in assay [1] was 31.1%; in assay [2], 23.5%; in assay [3], 38.5%; in assay [4], 20%.

For `COc1cc(/C=C2\SC(N)=NC2=O)cc(OC)c1`, the inhibition is 20.4% in assay [1], 27.3% in assay [2], 34.7% in assay [3] and 18.9% in assay [4].

As to `O=C(C1CCC(CNS(=O)(=O)c2cccs2)CC1)N1CCN(c2ccc(Cl)cc2)CC1` (stereo unspecified), the inhibition in assay [1] was 13.8%; in assay [2], 30.5% (active); in assay [3] it was 14.9%; in assay [4], 34.6% (active).

`CC(C)c1ccc(-c2nnn(CCC(=O)O)n2)cc1`: the inhibition in assay [1] is 52.2% (active); in assay [2], 46.8% (active); in assay [3] it was 41.3%; in assay [4], 37.5% (active).

Consider `NC(=O)c1sc2nccc(Nc3ccccc3)c2c1N`, for which the inhibition is 70.9% (active) in assay [1], 47.7% (active) in assay [2], 53.8% (active) in assay [3] and 39.8% (active) in assay [4].

As to `CC(=O)NC(c1ccccc1)c1cc(Cl)c2cccnc2c1O` (stereo unspecified), the inhibition was 29.2% in assay [1], 30.1% (active) in assay [2], 36% in assay [3] and 27% (active) in assay [4].

Consider `O=C(N/N=C/c1cc(O)ccc1Br)c1cccnc1`, for which the inhibition is 17.6% in assay [1], 37.5% (active) in assay [2], 19.8% in assay [3] and 39.3% (active) in assay [4].

Regarding `COc1ccc(CNc2nn3c(-c4cccc(C(=O)N(C)C)c4)cnc3s2)cc1`, the inhibition in assay [1] is 50.3% (active); in assay [2] it was 30.7% (active); in assay [3], 51.7% (active); in assay [4] it was 33.5% (active).

As for `Cc1cc(C)nc(SCC(=O)Nc2ccnc3ccccc23)n1`, the inhibition is 12.2% in assay [1], 36.5% (active) in assay [2], -7.31% in assay [3] and 31.7% (active) in assay [4].

Turning to `CCN1/C(=C/c2ccc3cc(C)cc(C)c3[n+]2CC)Sc2cc(C)ccc21`, the inhibition in assay [1] is 39.4%; in assay [2] it was 66.3% (active); in assay [3], 0.74%; in assay [4], 59.3% (active).

With `CCCCCCCCCn1c2c(c(=N)c3c1CCC3)CCC2`, the inhibition in assay [1] was 89.7% (active); in assay [2], 85.2% (active); in assay [3], 71.4% (active); in assay [4], 84.8% (active).

`CC(=O)N1c2ccc(S(=O)(=O)NCC3CCC(C(=O)Nc4cccc(C)n4)CC3)cc2CC1C` (stereo unspecified): the inhibition in assay [1] is -3.79%; in assay [2], 27.4%; in assay [3], -11.2%; in assay [4], 21.6%.

With `CC1CCN(Cc2c(C(=O)N/N=C/c3cc(Br)ccc3O)nnn2-c2nonc2N)CC1`, the inhibition in assay [1] was 75.4% (active); in assay [2], 83.5% (active); in assay [3] it was 84.8% (active); in assay [4] it was 81.9% (active).

For the compound `CN(C(=O)COC(=O)/C=C/c1cccc([N+](=O)[O-])c1)C1CCS(=O)(=O)C1` (stereo unspecified), the inhibition in assay [1] is 39.1%; in assay [2], 32.4% (active); in assay [3], 41.6%; in assay [4] it was 29.5% (active).

Regarding `Fc1ccc(CSc2nnc(-c3ccncc3)o2)cc1`, the inhibition was 53.9% (active) in assay [1], 22.7% in assay [2], 29.9% in assay [3] and 19.3% in assay [4].

With `Cc1ccc(NC(=O)CCC(=O)N/N=C/c2ccc(O)cc2O)cc1`, the inhibition in assay [1] was 7.69%; in assay [2], 7.07%; in assay [3], 20.4%; in assay [4] it was 15.4%.

In the case of `CC(C)(C)C(=O)NC(=S)NNC(=O)c1sc2ccccc2c1Cl`, the inhibition in assay [1] is 10.1%; in assay [2] it was 3.67%; in assay [3], -1.3%; in assay [4] it was -6.4%.

As for `COc1ccc(-c2cnc(N)nc2-c2ccc(OC)cc2O)cc1`, the inhibition in assay [1] is 22.5%; in assay [2] it was 13.7%; in assay [3], 29.7%; in assay [4] it was 18.4%.

As for `C[n+]1c2n(c3ccccc31)N=C(c1ccccc1)CS2`, the inhibition is 4.94% in assay [1], 37.2% (active) in assay [2], -2.14% in assay [3] and 35.1% (active) in assay [4].

`CC(C)(C)OC(=O)NCCCC[C@H](NC(=O)c1nc[nH]c1C(=O)N[C@@H](CCCCNC(=O)OC(C)(C)C)C(=O)OC(C)(C)C)C(=O)OC(C)(C)C`: the inhibition was -4.98% in assay [1], -9.56% in assay [2], -34.5% in assay [3] and -3.49% in assay [4].

As to `CC(C)CCNC(=O)C(c1ccncc1)N(Cc1cccs1)C(=O)Cn1nnc(-c2ccc(F)cc2)n1` (stereo unspecified), the inhibition in assay [1] was 66.2% (active); in assay [2], 54.1% (active); in assay [3] it was 46.3%; in assay [4] it was 52.2% (active).

With `CC(=O)NC(C)c1cc(Cl)c2cccnc2c1O` (stereo unspecified), the inhibition was 20.2% in assay [1], 2.75% in assay [2], 10.6% in assay [3] and 2.16% in assay [4].

For the compound `COCC(C)n1c(C)cc(C(=O)COC(=O)c2cc(=O)[nH]c3ccccc23)c1C` (stereo unspecified), the inhibition in assay [1] was 1.93%; in assay [2], -15.5%; in assay [3], -34.1%; in assay [4] it was -32.1%.

Turning to `CCC(=O)Nc1cc2nn(-c3ccc(C)cc3)nc2cc1C`, the inhibition in assay [1] is -6%; in assay [2], -33.2%; in assay [3], -102%; in assay [4], -68%.

In general, inhibition refers to the drop in the measured response relative to a control, in per cent.
